Here are results for 20 compounds from PubChem BioAssay (NCI).

A short description of experiment [1]: NCI Yeast Anticancer Drug Screen. Data for the rad50 strain (AID 155).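 Also: 0% = growth of vehicle-only cultures of the same strain.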 The note with it: S. cerevisiae rad50 strain growth inhibition; at 50.0 µM; stronger effect = higher value. In short, it runs like this:
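Cells are treated with compound, grown, and their growth is then scored against vehicle-only cultures of the same repair-deficient yeast strain.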

Experiment [2] is described as follows: NCI Yeast Anticancer Drug Screen. Data for the mec2-1 strain (AID 157). The following applies: S. cerevisiae mec2-1 strain, at 50.0 µM, stronger effect = higher value. In short, it runs like this:
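Readout is yeast growth inhibition, normalised to vehicle-treated controls, in the mec2-1 strain exposed to compound.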

The nature of experiment [3]: NCI Yeast Anticancer Drug Screen. Data for the sgs1 mgt1 strain (AID 161).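 Also: 0% = growth of cultures given vehicle only.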 The note with it: S. cerevisiae sgs1 mgt1 strain, at 50.0 µM, stronger effect = higher value. In short, it runs like this:
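Yeast cells carrying a defined DNA-repair defect were exposed to test compounds. Growth inhibition was measured relative to vehicle-treated controls.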

Experiment [4] in a line: NCI Yeast Anticancer Drug Screen. Data for the cln2 rad14 strain (AID 165).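 Also: 0% = growth equal to vehicle treated cultures.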 The following applies: S. cerevisiae cln2 rad14 strain, at 50.0 µM, stronger effect = higher value. In a few lines: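 Relative to vehicle controls, growth inhibition of compound-treated cln2 rad14 yeast was recorded.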
Experiment [5] in a line: NCI Yeast Anticancer Drug Screen. Data for the bub3 strain (AID 167). The note with it: S. cerevisiae bub3 mutant strain, at 50.0 µM, stronger effect = higher value. In a few lines: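 Part of a panel of yeast mutants defective in DNA damage repair or cell cycle regulation. Each strain is grown with compound, and inhibition is calculated relative to solvent-treated cultures.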
Experiment [6] in a line: NCI Yeast Anticancer Drug Screen. Data for the mlh1 rad18 strain (AID 175). The following applies: S. cerevisiae mlh1 rad18 strain growth inhibition; at 50.0 µM; stronger effect = higher value. In short, it runs like this: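 Test agents were incubated with a yeast strain of defined genotype (DNA damage repair defect). Inhibition of growth was derived by comparison with vehicle-exposed cultures.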

The structures appear in SMILES notation. The panel holds about 79,000 compounds, 15% with a hit somewhere; the sample as a whole holds those more often. A number with no mark means an inactive call. Active and inactive are the calls of the source. Rule as the data show it: active = growth inhibition above about 70%; inactive = the rest.

`CCCCCC(=O)Cc1cc(OC)cc2c1C(=O)Oc1cc(O)c(C(=O)O)c(CC(=O)CCCCC)c1O2`: the growth inhibition in experiment [1] is 83% (active); in experiment [2], 86.5% (active); in experiment [3] it was 85.8% (active); in experiment [4] it was 79.4% (active); in experiment [5], 80.1% (active); in experiment [6], 78.1% (active).

As to `O=c1cc(C(O)C(O)C(O)C(O)CO)[nH]c(=O)[nH]1` (stereo not given), the growth inhibition in experiment [1] is 2.4%; in experiment [2], 7.1%; in experiment [3], 9%; in experiment [4] it was 24.9%; in experiment [5] it was -5.05%; in experiment [6], -4.6%.

For the compound `C/C=C(\CC)C(C#N)(CCC)C(=O)OCC` (stereo not given), the growth inhibition was -10.2% in experiment [1]; -17.6% in experiment [2]; -21.2% in experiment [3]; -9% in experiment [4]; -33.1% in experiment [5]; -17.6% in experiment [6].

In the case of `CN1CN=C(Sc2ccc(Cl)cc2[N+](=O)[O-])NC1`, the growth inhibition in experiment [1] is -22.2%; in experiment [2] it was -35.9%; in experiment [3], -22.1%; in experiment [4] it was -5%; in experiment [5] it was -6.9%; in experiment [6] it was -11.7%.

On to `O=C(Nc1ccccc1C(=O)N/N=C/c1ccccc1O)c1ccccc1Cl`, for which the growth inhibition in experiment [1] was 73.3% (active); in experiment [2] it was 91% (active); in experiment [3], 91.4% (active); in experiment [4] it was 84.8% (active); in experiment [5] it was 68.3%; in experiment [6], 90.8% (active).

As to `O=C(O)c1ccccc1N1C(=O)c2ccccc2C1=O`, the growth inhibition is 4.95% in experiment [1]; -33.2% in experiment [2]; -4.1% in experiment [3]; 8.2% in experiment [4]; 11.2% in experiment [5]; -1.55% in experiment [6].

As for `Cc1cn(C)c2c1-c1oncc1CC2`, the growth inhibition is -4.3% in experiment [1]; -14.7% in experiment [2]; 5.4% in experiment [3]; -7% in experiment [4]; -35.3% in experiment [5]; 2.3% in experiment [6].

For `O=C(/C=C/c1ccc(O)cc1)c1ccc(O)cc1`, the growth inhibition was -30% in experiment [1]; -13.7% in experiment [2]; -37.8% in experiment [3]; 0.15% in experiment [4]; -2.9% in experiment [5]; -20.6% in experiment [6].

Turning to `Cc1ccc(Cl)cc1N`, the growth inhibition is 11.8% in experiment [1]; 31.1% in experiment [2]; 8.25% in experiment [3]; -27% in experiment [4]; 0.85% in experiment [5]; 18.8% in experiment [6].

As to `N#Cc1cnc(=S)n(-c2cc(C(F)(F)F)cc(C(F)(F)F)c2)c1N`, the growth inhibition in experiment [1] was 5.7%; in experiment [2] it was -10.9%; in experiment [3] it was 15.9%; in experiment [4] it was 11.7%; in experiment [5], 8.85%; in experiment [6] it was 11.5%.

As for `O=C(NCC1(O)CCCCC1)c1ccccc1`, the growth inhibition was 3.65% in experiment [1]; -14.2% in experiment [2]; -5.55% in experiment [3]; -8.35% in experiment [4]; 3.8% in experiment [5]; 1.3% in experiment [6].

As for `OC1CCC2CCCCC2C1` (stereo not given), the growth inhibition is -7.3% in experiment [1]; -16.9% in experiment [2]; -15.4% in experiment [3]; -25.1% in experiment [4]; -1.95% in experiment [5]; 2.85% in experiment [6].

Turning to `C[n+]1ccc2ccccc2c1C#N`, the growth inhibition in experiment [1] is 2.55%; in experiment [2], 10.6%; in experiment [3] it was -3.75%; in experiment [4], -0.35%; in experiment [5], 0.35%; in experiment [6], 14.9%.

Turning to `Cc1cn(C2CC(O)C(CO)O2)c(=O)[nH]c1=S` (stereo not given), the growth inhibition in experiment [1] is 9.05%; in experiment [2] it was -7.25%; in experiment [3], -3.5%; in experiment [4], -37.3%; in experiment [5] it was 14.2%; in experiment [6] it was 13.2%.

Take `COC(=O)N1CCC(Sc2ccccc2)C2(CCSc3ccccc3)CCC=C12` (stereo not given): the growth inhibition in experiment [1] was -2.2%; in experiment [2] it was -2.95%; in experiment [3] it was 5%; in experiment [4], -28.1%; in experiment [5] it was -27.6%; in experiment [6], -12.6%.

Consider `CCOC(=S)SC1OC(COC(C)=O)C(OC(C)=O)C(OC(C)=O)C1OC(C)=O` (stereo not given), for which the growth inhibition was 57.5% in experiment [1]; 11.4% in experiment [2]; 55.2% in experiment [3]; 45.8% in experiment [4]; 17.2% in experiment [5]; 10.7% in experiment [6].

On to `Cn1c(N)cc(=O)nc1N`, for which the growth inhibition is -7.55% in experiment [1]; 2.05% in experiment [2]; 6.2% in experiment [3]; 10.7% in experiment [4]; -1% in experiment [5]; 8.2% in experiment [6].

Regarding `COc1cc(/C=C/c2ccccn2)oc(=O)c1`, the growth inhibition in experiment [1] was 5.2%; in experiment [2], -6.7%; in experiment [3], -2.05%; in experiment [4], -14.3%; in experiment [5] it was -12.1%; in experiment [6], 7.9%.

For the compound `CCC1=CCN(c2cc(C)ccn2)OC1c1ccc(OC)cc1` (stereo not given), the growth inhibition is 47.9% in experiment [1]; 6.15% in experiment [2]; 48.4% in experiment [3]; 14.3% in experiment [4]; 61% in experiment [5]; 6.35% in experiment [6].

For the compound `CCCCCCCCCc1cc(-c2ccc(C=O)s2)sc1-c1ccc(C=O)s1`, the growth inhibition in experiment [1] is 8.8%; in experiment [2], -4.5%; in experiment [3] it was -8.8%; in experiment [4], -3.6%; in experiment [5] it was -12.9%; in experiment [6], 0.4%.
